# According to PMC4336329 (PLoS ONE, 2015):
# The whole screen tested about 310,000 compounds, of which about 2,200 (0.71%) showed an effect of 50% or more. Effects have a minus sign here. The entries come from a sample that favours strong results as a whole.
# Target: human ether-à-go-go-related gene (hERG) potassium channel (human, UniProt Q12809)
# Assay: primary screen, population patch clamp on CHO cells stably expressing hERG; higher = less effect of the substance
# human ether-à-go-go-related gene (hERG) potassium channel, sequence (Q12809 whole entry, looked up): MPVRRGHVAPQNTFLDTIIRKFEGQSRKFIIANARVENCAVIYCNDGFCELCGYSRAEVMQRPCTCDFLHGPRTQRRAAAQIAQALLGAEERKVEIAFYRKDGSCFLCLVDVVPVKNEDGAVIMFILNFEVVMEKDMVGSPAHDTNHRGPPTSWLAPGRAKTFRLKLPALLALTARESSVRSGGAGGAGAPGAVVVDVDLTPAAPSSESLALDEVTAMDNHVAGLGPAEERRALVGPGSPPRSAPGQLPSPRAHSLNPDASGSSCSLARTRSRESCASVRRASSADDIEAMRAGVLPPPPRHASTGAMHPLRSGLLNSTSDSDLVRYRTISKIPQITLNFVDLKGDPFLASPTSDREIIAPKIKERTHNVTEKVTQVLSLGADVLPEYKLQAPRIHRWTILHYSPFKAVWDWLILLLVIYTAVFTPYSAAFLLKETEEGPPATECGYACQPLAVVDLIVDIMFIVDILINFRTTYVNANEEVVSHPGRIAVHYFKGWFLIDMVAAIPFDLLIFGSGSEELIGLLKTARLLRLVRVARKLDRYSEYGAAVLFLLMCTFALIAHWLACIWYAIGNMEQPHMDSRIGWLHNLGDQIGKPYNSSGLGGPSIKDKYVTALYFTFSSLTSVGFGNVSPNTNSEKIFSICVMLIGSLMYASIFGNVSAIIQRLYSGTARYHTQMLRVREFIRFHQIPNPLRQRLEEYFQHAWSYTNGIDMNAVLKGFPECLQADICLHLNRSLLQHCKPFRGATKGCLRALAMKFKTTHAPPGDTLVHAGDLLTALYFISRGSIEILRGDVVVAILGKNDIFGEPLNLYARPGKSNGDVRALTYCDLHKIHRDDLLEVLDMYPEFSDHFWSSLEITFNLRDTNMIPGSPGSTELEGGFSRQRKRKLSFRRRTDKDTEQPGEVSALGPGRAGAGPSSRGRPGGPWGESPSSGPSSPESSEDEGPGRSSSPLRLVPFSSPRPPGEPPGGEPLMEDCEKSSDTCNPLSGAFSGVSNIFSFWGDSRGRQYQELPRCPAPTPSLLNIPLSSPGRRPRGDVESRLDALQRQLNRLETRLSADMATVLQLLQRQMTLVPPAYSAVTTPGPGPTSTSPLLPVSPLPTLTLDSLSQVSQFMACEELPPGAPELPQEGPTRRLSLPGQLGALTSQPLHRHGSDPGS
row,Compound,"hERG current change (%, negative = inhibition) at 1uM"
1,COCCc1ncc(CN2CCC(C(=O)Nc3ccc(-n4cccn4)cc3)CC2)cn1,-5.56%
2,O=c1[nH]c(CN2CCN(S(=O)(=O)/C=C/c3ccccc3)CC2)nc2cc(Cl)ccc12,-21.4%
3,OCC1(Cc2ccccc2)CCN(Cc2cnn(-c3ccccc3F)c2)CC1,-4.22%
4,Fc1cccc(Cc2noc(CN3CCCCC3CCc3ccccn3)n2)c1 (centres unmarked),13.2%
5,COCCCNC(=S)NC1CC2CCCC(C1)N2Cc1cccs1 (centres unmarked),1.43%
6,COc1ccccc1C(=O)N/N=C/c1cnc2ccccc2n1,6.27%
7,O=C(c1cccc(C(F)(F)F)c1)C1CCCN(Cc2cccn2-c2ccccn2)C1 (centres unmarked),-90.4%
8,Cl.Clc1ccc(CN2C3=NCCCN3c3ccccc32)cc1,-54.3%
9,Cc1ccc(Cl)cc1NC(=O)c1ccc(CSc2nnnn2C)cc1,9.74%
10,Br.CCOC(=O)c1c(CSC(=N)N)n(C)c2cc(Br)c(OC(C)=O)cc12,-36.7%
11,O=C(CCC1CCN(C(=O)c2ccco2)CC1)NCc1ccc(F)cc1,-62%
12,CC(C)OC(=O)Cc1ccccc1,10.3%
13,O=c1c2c3c(sc2n(CCN2CCCC2)c(=O)n1Cc1ccco1)CCCCC3,-67%
14,Cc1ccc(-n2ncc3c2CC(C)(C)CC3NC(=O)CCn2cncn2)cc1 (centres unmarked),-78.5%
15,Cc1nc2scc(-c3ccco3)c2c(=O)n1/N=C/N(C)C,5.8%
16,NS(=O)(=O)c1ccc(CCNC(=O)c2ccccc2F)cc1,4.79%
17,COCCSc1nnc(NC(=O)C2CC(=O)N(C3CCCC3)C2)s1 (centres unmarked),16%
18,Cc1ccc(/C=C/C(=O)NCCCN2CCN(CCCNC(=O)/C=C/c3ccc(C)cc3)CC2)cc1,7.32%
19,COc1ccc(F)c(CN2CCC(CO)(Cc3cccc(C(F)(F)F)c3)CC2)c1,-1.43%
20,CN1C(CC(=O)c2ccccc2)CCCC1CC(O)c1ccccc1 (centres unmarked),-55.2%
21,Cc1oc(-c2ccc(Cl)cc2)nc1CN1CCCC(C(=O)NCc2ccccn2)C1 (centres unmarked),-44.2%

row,Compound,"hERG current change (%, negative = inhibition) at 1uM"
1,Cn1c(CCN2CCCCC2)nc2cc(NC(=O)COc3ccccc3)ccc21,-51.9%
2,Cc1cc(C)cc(NC(=O)C(OC(=O)c2cccs2)c2ccccc2)c1 (centres unmarked),16.7%
3,CCOc1ccc(N(CC(=O)NCc2cccnc2)S(=O)(=O)c2ccc(F)cc2)cc1,7.16%
4,CCN(c1ccccc1)S(=O)(=O)c1ccc(F)cc1,8.48%
5,O=C(NC1CCN(Cc2ccccc2Cl)CC1)c1ccccc1,10%
6,CCOCCCNC(=O)c1cn(CC)c2ccc(S(=O)(=O)N(C)C3CCCCC3)cc2c1=O,11.3%
7,Cc1nc2nc(SCC(=O)N3CCOCC3)nn2c(C)c1Cc1c(F)cccc1Cl,3.11%
8,COc1ccc(CN(C)C(c2ccccc2)c2nnnn2-c2ccccc2C)c(OC)c1C (centres unmarked),11.5%
9,CC(OC(=O)c1ccco1)C(=O)Nc1ccc(Cl)cn1 (centres unmarked),5.93%
10,Cn1cc(CC(=O)N2CCN(c3ccc(Cl)cc3)CC2)c2ccccc21,-0.545%
11,O=C(NCc1cccs1)c1cc(S(=O)(=O)N2CCOCC2)c(Cl)cc1Cl,-78.4%
12,CC(=O)O.Cc1nc(NCCc2ccc(F)cc2)c(C#N)c(C)c1[N+](=O)[O-],-41.9%
13,COCCNC(=O)c1cccc(OC2CCN(Cc3ccc(C(C)C)cc3)CC2)c1,-11.3%
14,COc1ccc(C(=O)N/C(=C\c2ccccc2)C(=O)NC(CC(C)C)C(=O)O)cc1 (centres unmarked),21.4%
15,CCOC(=O)C1(CCOc2ccccc2)CCN(Cc2ccc(OC)c(COC)c2)CC1,-77.3%
16,CCCc1[nH]n(-c2nc3ccccc3s2)c(=O)c1C=NCC(C)C,6.14%
17,Cc1cc(CN2CCCC(CNC(=O)c3ccc(F)cc3)C2)cc(C)c1O (centres unmarked),-14.5%
18,COc1cccc(C(=O)NCCS(=O)(=O)N2CCC(C)CC2)c1,3.89%
19,CCCCn1c2c(c(=N)c3ccccc31)CCC2.I,-16.6%
20,CCN1CCCC1Cn1cnc2c([nH]c3ccc(C)cc32)c1=O (centres unmarked),-63.4%
21,CN1CCN(CCN2CCn3c2nc2ccccc23)CC1.Cl,5.64%

row,Compound,"hERG current change (%, negative = inhibition) at 1uM"
1,[O-][n+]1onc2c3cc(-c4ccccc4)nnc3ccc21,1.69%
2,O=C(Nc1ccc(F)cc1)C1CC2CCC1C2 (centres unmarked),12.7%
3,COc1ccc(/C=N/NC(=O)c2cc(OC)c(OC)c(OC)c2)cc1CN1CCc2cc(OC)c(OC)cc2C1C (centres unmarked),-21.9%
4,CCOC(=O)c1ccc2c(c1)n(CCO)c(C)[n+]2CC.[I-],6.24%
5,C[C@](N)(CCP(=O)(O)O)C(=O)O.Cl,-5.32%
6,CCOC(=O)C(=O)NC(C)CCc1ccccc1 (centres unmarked),9.43%
7,OCCCC1CCCCN1Cc1nc(Cc2ccccc2Cl)no1 (centres unmarked),-65.5%
8,COc1cc(CN2CCC(CO)(CCOc3ccccc3)CC2)cc(OC)c1,-8.26%
9,CCn1c2ccc(C)cc2c2nnc(SCCN3CCOCC3)nc21,4.8%
10,CCCCOC(=O)C[N+](C)(C)CCOC1CC2CCC1(C)C2(C)C.[Br-] (centres unmarked),-4.93%
11,COc1ccc(-c2nn(C)c(=O)c3ccccc23)cc1CNC(=O)CN1CCOCC1,6.56%
12,CCOC(=O)c1cnc2ccc(OC)cc2c1NCCN1CCOCC1,-13.3%
13,Brc1ccc(CN2C3=NCCCN3c3ccccc32)cc1.Cl,-55.6%
14,Cc1cc(Cl)ccc1OCCCC(=O)N1CCOCC1,-7.13%
15,CN1CCN(c2nc(-c3ccc(Cl)c(Cl)c3)nc3ccccc23)CC1,9.87%
16,O=C(CN1CCN(S(=O)(=O)c2ccc(Br)cc2)CC1)N/N=C/c1cccnc1,-1.72%
17,CSc1ccccc1OCc1cc(C(=O)NC2CCc3ccccc32)no1 (centres unmarked),17.2%
18,CC1CN(C)C(C)C/C1=N/Oc1ccccc1[N+](=O)[O-].Cl (centres unmarked),2.66%
19,CCN(CC)CCNCc1cc(Br)ccc1OCC(=O)NCc1ccccc1.Cl,-54.6%
20,O=C(NCCCn1ccnc1)/C(=C/c1ccco1)NC(=O)c1ccco1,-10.2%
21,COC(=O)C1=C(C)N(C)C(=O)NC1c1c(O)ccc2ccccc12 (centres unmarked),6.78%

row,Compound,"hERG current change (%, negative = inhibition) at 1uM"
1,Cl.NCCCCC(=O)O,11.5%
2,COc1ccc(C(=O)Nc2ccccc2C(=O)Nc2ccc(C(=O)O)cc2)cc1,15%
3,COc1ccccc1-n1c(/C=C/c2ccc(O)cc2)nc2ccccc2c1=O,13%
4,CCN(CC(=O)NCc1ccc(Cl)cc1)C(=O)c1ccc2cc(OC)ccc2c1,7.72%
5,COc1ccc(-c2cc3ccccc3n2CC(O)CN2CCC(C)CC2)cc1.O=C(O)C(=O)O (centres unmarked),-49.8%
6,C[C@@H](C(=O)NCc1c(F)cccc1Cl)N1C(=O)N2CCc3c([nH]c4ccccc34)[C@@]2(C)C1=O,4.12%
7,O=C(Oc1ccc(C(=S)N2CCOCC2)cc1)c1ccccc1,28.6%
8,CCOc1ccc(-n2c(SCc3ccc(C#N)cc3)nnc2-c2cccnc2)cc1,-65.1%
9,Cl.OC(COCc1ccc(Cl)cc1)CN1CCCCC1 (centres unmarked),0.152%
10,COc1ccc(C(c2sc3nc(C)nn3c2O)N2CCN(Cc3ccccc3)CC2)cc1OC (centres unmarked),3.82%
11,Cc1ccc2c(c1)N(C(=O)CCC(=O)NCCCN1CCOCC1)CC(C)O2 (centres unmarked),-1.87%
12,CCOc1ncccc1C(=O)Nc1ccc(Cl)c(S(=O)(=O)N2CCCC2)c1,2.41%
13,O=C(NCCCN1CCCC1)Nc1ccccc1[N+](=O)[O-],14.8%
14,COC(=O)C(NC(C)=O)(Nc1ccc(C)cn1)C(F)(F)F (centres unmarked),21.1%
15,COc1ccc(C(=O)C2CCCN(C/C=C/c3ccccc3OC)C2)c(OC)c1 (centres unmarked),-78.6%
16,Cn1c(NCCc2ccccc2)cc(=O)n(C)c1=O,11.8%
17,CCOC(=O)C(C)Oc1ccc(C2NC(=O)NC(C)=C2C(C)=O)cc1Br (centres unmarked),4.32%
18,Cc1ccsc1C(=O)C1CCCN(Cc2ccc(-n3cccn3)cc2)C1 (centres unmarked),-3.18%
19,CC(C)n1cc(CN2CCC(n3nccc3NC(=O)C3CCCC3)CC2)cn1,6.1%
20,Cc1cc2oc(=O)cc(CN3CCN(S(=O)(=O)/C=C/c4ccccc4)CC3)c2cc1C,14.5%
